Growth data for seven compounds are collected here from PubChem BioAssay (NCI).

Some test systems named below: HCT-15 colon; HT29 colon; SNB-75 CNS; SNB-19 CNS; U251 CNS; PC-3 prostate; SK-MEL-5 melanoma; UACC-62 melanoma; LOX IMVI melanoma; SK-MEL-28 melanoma; SK-MEL-2 melanoma; EKVX NSCLC; SN12C renal; UO-31 renal; TK-10 renal; ACHN renal; CAKI-1 renal; A498 renal; CCRF-CEM leukemia; MOLT-4 leukemia.
Holding throughout (assay): NCI-60 one-dose screen, 48 h (100 = growth as untreated, 0 = no growth, -100 = all killed)
Details in all cases: 10 µM unless noted

The panel holds about 83,000 compounds, 20% with a hit somewhere; the sample as a whole holds those more often.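 Step 1: grow cells in 96-well plates. Step 2: add test compound at a single concentration. Step 3: incubate 48 h. Step 4: record percent growth.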 Unmarked numbers belong to inactive results. Active and inactive are the calls of the source. How the source made its calls: active means growth percent below 10; inactive means the rest.

In the case of `O=c1oc2c(Br)cc(Br)cc2cc1-c1cc(-c2ccc(-c3cc(-c4cc5cc(Br)cc(Br)c5oc4=O)nc(-c4cc5cc(Br)cc(Br)c5oc4=O)c3)cc2)cc(-c2cc3cc(Br)cc(Br)c3oc2=O)n1`, the growth in the assay on HCT-15 colon was 111%; with HT29 colon, 90.8%; in the assay with SNB-75 CNS, 105%; in the assay on SNB-19 CNS, 101%; in the assay with U251 CNS, 107%; in the assay with PC-3 prostate it was 97.5%. In addition, the growth with SK-MEL-5 melanoma is 108%; in the assay with UACC-62 melanoma it was 102%; in the assay with LOX IMVI melanoma it was 99.5%; in the assay on SK-MEL-28 melanoma, 112%; in the assay with SK-MEL-2 melanoma it was 101%; with EKVX NSCLC it was 105%. Also, the growth with SN12C renal was 107%; with UO-31 renal, 80.6%; with TK-10 renal it was 107%; in the assay with ACHN renal it was 103%; in the assay on CAKI-1 renal it was 110%; with A498 renal, 95.9%. Also, the growth with CCRF-CEM leukemia was 101%; in the assay with MOLT-4 leukemia it was 102%.

As to `COc1ccc(C2=C(CN)C(O)NC(=NCC(=O)c3ccc4ccccc4c3)N2)cc1` (stereo not given), the growth in the assay on HCT-15 colon was 106%; with HT29 colon, 101%; in the assay on SNB-75 CNS, 87.2%; in the assay on SNB-19 CNS it was 104%; in the assay with U251 CNS, 102%; in the assay on PC-3 prostate, 104%. Besides, the growth in the assay with SK-MEL-5 melanoma was 108%; in the assay on UACC-62 melanoma, 101%; with LOX IMVI melanoma, 95.5%; with SK-MEL-28 melanoma, 103%; with SK-MEL-2 melanoma it was 99.9%; in the assay on EKVX NSCLC, 113%. Further, the growth in the assay on SN12C renal is 103%; with UO-31 renal it was 81%; in the assay with TK-10 renal it was 98.1%; in the assay with ACHN renal, 94.5%; in the assay with CAKI-1 renal, 94.5%; with A498 renal, 118%. The growth was 110% in the assay on CCRF-CEM leukemia and 98% in the assay with MOLT-4 leukemia.

With `CCN1C(=S)N(CC)C2C1NC(=S)N2/N=C/C=C/c1ccccc1` (stereo not given), the growth in the assay with HCT-15 colon was 26.5%; with HT29 colon, 5.26% (active); in the assay on SNB-75 CNS it was -21.6% (active); in the assay on SNB-19 CNS it was 31.4%; with U251 CNS, 27.7%; in the assay on PC-3 prostate, 36.5%. Moreover, the growth with SK-MEL-5 melanoma was 25%; with UACC-62 melanoma, 24.5%; with LOX IMVI melanoma it was 37.6%; with SK-MEL-28 melanoma it was 53.6%; in the assay with SK-MEL-2 melanoma, 46.7%; in the assay with EKVX NSCLC, 62.5%. Further, the growth in the assay on SN12C renal was 40.8%; with UO-31 renal it was 40%; with TK-10 renal it was 69.2%; with ACHN renal, 39.3%; with CAKI-1 renal, 30.4%; with A498 renal it was 0.507% (active). In addition, the growth is 14.7% with CCRF-CEM leukemia and 26.4% in the assay with MOLT-4 leukemia.

Regarding `COc1ccc(C(c2cc(OC)c(OC)c(OC)c2)n2ccnc2)cc1O` (stereo not given), the growth in the assay on HCT-15 colon is 7.7% (active); in the assay on HT29 colon it was 5.94% (active); with SNB-75 CNS, 56.7%; with SNB-19 CNS, 30.5%; in the assay with U251 CNS, 15.5%; in the assay with PC-3 prostate, 20.7%. The growth in the assay with SK-MEL-5 melanoma was -12.9% (active); in the assay with UACC-62 melanoma, 36.5%; in the assay with LOX IMVI melanoma, 25.7%; with SK-MEL-28 melanoma, 62.9%; in the assay with SK-MEL-2 melanoma, 43.5%; with EKVX NSCLC it was 30.2%. Further, the growth is 37.6% in the assay with SN12C renal; 62% in the assay on UO-31 renal; 52.9% in the assay on TK-10 renal; 42.4% in the assay on ACHN renal; 41.3% in the assay on CAKI-1 renal; 8.04% (active) in the assay with A498 renal. Also, the growth was 6.97% (active) in the assay with CCRF-CEM leukemia and 14% in the assay on MOLT-4 leukemia.

With `CCOC(=O)c1cc2c(n1Cc1cc(OC)cc(OC)c1Br)-c1nc(NC(C)=O)sc1CCC2`, the growth is 83% in the assay on HCT-15 colon; 63.3% in the assay on HT29 colon; 65.7% in the assay on SNB-75 CNS; 83.9% in the assay with SNB-19 CNS; 63.3% in the assay with U251 CNS; 22.1% in the assay on PC-3 prostate. The growth was 82.1% in the assay on SK-MEL-5 melanoma; 67.3% in the assay on UACC-62 melanoma; 80.3% in the assay on LOX IMVI melanoma; 98.6% in the assay on SK-MEL-28 melanoma; 82.6% with SK-MEL-2 melanoma; 58.6% in the assay on EKVX NSCLC. Also, the growth with SN12C renal was 77.5%; with UO-31 renal, 51.8%; in the assay on TK-10 renal, 94.4%; with ACHN renal it was 91.2%; in the assay with CAKI-1 renal it was 67.3%; in the assay on A498 renal it was 55.8%. The growth with CCRF-CEM leukemia is 56.3%; in the assay with MOLT-4 leukemia, 46.7%.

For the compound `COc1ccc(/C(C)=C(\c2ccc(OCCN3CCCCCC3)cc2)c2ccc(OC(=O)C3CCCCC3)cc2)cc1`, the growth in the assay on HCT-15 colon is -76.7% (active); with HT29 colon, -71% (active); in the assay with SNB-75 CNS it was -11.1% (active); in the assay on SNB-19 CNS, 3.58% (active); in the assay on U251 CNS, -84.9% (active); with PC-3 prostate, -49.8% (active). For the same compound, the growth is -99.7% (active) in the assay with SK-MEL-5 melanoma; -73.7% (active) in the assay on UACC-62 melanoma; -93.5% (active) in the assay on LOX IMVI melanoma; -84.5% (active) in the assay with SK-MEL-28 melanoma; -78.3% (active) in the assay with SK-MEL-2 melanoma; -25.3% (active) with EKVX NSCLC. In addition, the growth in the assay on SN12C renal was -87.2% (active); in the assay on UO-31 renal, -96.9% (active); with TK-10 renal, -79.2% (active); in the assay on ACHN renal it was -88.5% (active); with CAKI-1 renal, -34.4% (active); with A498 renal, -3.54% (active). In addition, the values for the growth with CCRF-CEM leukemia and with MOLT-4 leukemia were -31.5% (active) and -13.7% (active), respectively.

For the compound `CN1CCN(c2ccc(/C=C/C(=O)c3ccc(O)cc3)cc2)CC1`, the growth in the assay on HCT-15 colon is 91.1%; in the assay on HT29 colon, 100%; in the assay on SNB-75 CNS it was 85.6%; with SNB-19 CNS it was 99.6%; with U251 CNS, 86.7%; with PC-3 prostate it was 93.1%. For the same compound, the growth in the assay with SK-MEL-5 melanoma is 94.1%; in the assay on UACC-62 melanoma, 92.7%; in the assay with LOX IMVI melanoma, 95.4%; with SK-MEL-28 melanoma, 98.8%; in the assay on SK-MEL-2 melanoma, 102%; in the assay on EKVX NSCLC it was 83.7%. Moreover, the growth in the assay with SN12C renal is 94.1%; in the assay on UO-31 renal it was 85.3%; with TK-10 renal, 122%; in the assay with ACHN renal, 105%; with CAKI-1 renal it was 98.9%; in the assay with A498 renal, 82.9%. Also, the growth in the assay on CCRF-CEM leukemia was 102%; in the assay with MOLT-4 leukemia, 95%.
